PubChem BioAssay (Tox21)
Inconclusive results are not listed. A number with no mark means an inactive call. Activity calls are given as the source filed them. The call rests on the fitted dose curve; in most records, active means well fitted cell-killing curve with a large enough effect in the repeat runs; inconclusive means weak or mixed curves, or effect the other way; inactive means flat fitted curve, though single readings scatter.

Experiment: cAMP Responsive Elements (CRE) small molecule antagonists, cell-based qHTS assay: qHTS cell viability counter screen (AID 2060913); further: nearly all actives have a fitted effect of over 40% in size
Settings: CRE-bla HEK293T viability, CellTiter-Glo luminescence, 5 h; series mostly up to 92.4 µM; viability change, negative = cytotoxic: at the top concentration
Summary of the method: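 Steps: cells plated and held 18 hrs at 37 C/5% CO2; compounds and NKH477 (0.25 uM final) added; 3 hrs incubation; reporter substrate read; CellTiter-Glo added to measure cytotoxicity by luminescence.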
On the % scale 0 is the no-effect control and ±100 the full control effect; potency means the concentration at half of the fitted maximal effect.

Structure (SMILES)	Potency	viability change, negative = cytotoxic
CC(=O)OC[C@H]1O[C@@](COC(C)=O)(O[C@H]2O[C@H](COC(C)=O)[C@@H](OC(C)=O)[C@H](OC(C)=O)[C@H]2OC(C)=O)[C@@H](OC(C)=O)[C@@H]1OC(C)=O	inactive	
O=C(O)CN1C(=O)c2cccc3cccc(c23)C1=O		-0.425% [at 42.5 µM]
CCCOc1ccc(S(=O)(=O)N2CCN(CC)CC2)cc1-c1nc2c(CC)n(Cc3ccccn3)nc2c(=O)[nH]1		11.6%
Cn1c(N)nc2nc[nH]c2c1=O		11.2%
O=C1CCCN1CCO		-4.34%
CCCCOCCOC(=O)COc1cc(Cl)c(Cl)cc1Cl		0.603%
CCCCCCCCCCCCCCCCCCN(C)C		0.932% [at 42.5 µM]
CC(C(=O)O)c1cccc(Oc2ccccc2)c1 (stereo not given)		3.59% [at 42.5 µM]
O=C(O)Cc1cc(I)c(Oc2cc(I)c(O)c(I)c2)c(I)c1		-16.9% [at 42.5 µM]
CNC(=O)NC		-7.64%
O=c1n(CC2CO2)c(=O)n(CC2CO2)c(=O)n1CC1CO1 (stereo not given)	inactive	
CCN(CC)CC(=O)Nc1c(C)cccc1C		0.0891% [at 42.5 µM]
Cc1ccc2c(ccc3ccccc32)c1		5.35%
Cc1cc2c(OCC(CNC(C)(C)C)OC(=O)c3ccccc3)cccc2[nH]1 (stereo not given)		-1.87% [at 42.5 µM]
O=C(O)CCC(=O)O	inactive	
CNC(=O)Nc1ccc(Cl)c(Cl)c1		-5.94%
Cc1cc(CCN2CCN(c3nsc4ccccc34)CC2)cc2c1NC(=O)CC2(C)C	68.6 µM (active)	
CCOC(=O)c1cnc2c(cnn2CC)c1NN=C(C)C		3.24% [at 42.5 µM]
O=C(/C=C/c1ccccc1)OCCCc1ccccc1		-1.12%
O=C(O)Cc1sc(-c2ccccc2)nc1-c1ccc(Cl)cc1		5.92% [at 42.5 µM]

Structure (SMILES)	Potency	viability change, negative = cytotoxic
C=CCCCCCCCC		1.29%
CC(=O)N(CC(O)CN(C(C)=O)c1c(I)c(C(=O)NCC(O)CO)c(I)c(C(=O)NCC(O)CO)c1I)c1c(I)c(C(=O)NCC(O)CO)c(I)c(C(=O)NCC(O)CO)c1I (stereo not given)		3.4% [at 42.5 µM]
Cc1ccccc1C(=O)Nc1ccc(C(=O)N2CCCC(N(C)C)c3ccccc32)cc1 (stereo not given)		5.66% [at 42.5 µM]
Oc1ccc(C(O)CNCCCCCCNCC(O)c2ccc(O)c(O)c2)cc1O (stereo not given)		3.75% [at 42.5 µM]
S=c1[nH][nH]c(=S)s1		0.22%
CC(=O)Nc1nnc(S(N)(=O)=O)s1	inactive	
Nc1ccc(N)c(Cl)c1	inactive	
CCCC(=O)CC		-1.24%
COc1cccc(OC)c1O		5.28%
N#Cc1ccc(C/C(=N/NC(=O)Nc2ccc(OC(F)(F)F)cc2)c2cccc(C(F)(F)F)c2)cc1		-2.19%
O=C1CCc2ccc(OCCCCN3CCN(c4cccc(Cl)c4Cl)CC3)cc2N1		-15.3% [at 42.5 µM]
CC(C)Oc1ccc2c(=O)c(-c3ccccc3)coc2c1	inactive	
C=Cc1ccc(S(=O)(=O)O)cc1		-12.6%
NC[C@H]1O[C@H](O[C@H]2[C@H](O)[C@@H](O[C@H]3O[C@H](CO)[C@@H](O)[C@H](N)[C@H]3O)[C@H](N)C[C@@H]2N)[C@H](N)[C@@H](O)[C@@H]1O		-2.98% [at 18.9 µM]
CC1=NN(c2ccc(S(=O)(=O)O)cc2)C(=O)C1		0.647%
CCCCCCCCCCCCCCCCO	inactive	
CC(C)(C)C(=O)C(=O)O		12.7%
CCCCCCCC/C=C\CCCCCCCC(=O)NCc1ccc(O)c(OC)c1		8.66% [at 42.5 µM]
O=C(OCCN1CCOCC1)c1cccnc1Nc1cccc(C(F)(F)F)c1		-1.36% [at 42.5 µM]
C=CC(=O)CC		-6.99%
